# Results as given in the supplement of paper PMC10849652.
# Targets with a hit are over-represented here; the source holds about 7,900 in all. About 0.6% of all pairs of compound and target were hits. Values without a mark were called inactive.
# Experiments:
# Test in all cases: log2 fold change, soluble protein after heating vs DMSO (PISA); higher = thermal stabilisation; K562 cells, 10 uM, 30 min; active = over 0.2 and 3.5 SD of the protein, either way, in both replicates (recomputed)
# saracatinib = compound: CN1CCN(CCOc2cc(OC3CCOCC3)c3c(Nc4c(Cl)ccc5c4OCO5)ncnc3c2)CC1 [saracatinib]
# How it was run: (§1)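 K562 cells at 2×10^6 cells/mL were treated for 30 min with 10 μM compound, and aliquots were heated for 3 min over 48°C-58°C before pooling. Extraction used PBS with 0.5% NP-40 at 4°C, and soluble protein was the supernatant after 21,000xg for 90 min, measured by TMTpro 16plex LC-MS/MS with channel sums equalised. Thermal stability values, relative to control samples and from duplicates, are log2 fold changes.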
# sotrastaurin = compound: CN1CCN(c2nc(C3=C(c4c[nH]c5ccccc45)C(=O)NC3=O)c3ccccc3n2)CC1 [sotrastaurin]
# How it was run: as §1
# alvocidib = compound: CN1CC[C@H](c2c(O)cc(O)c3c(=O)cc(-c4ccccc4Cl)oc23)[C@H](O)C1 [alvocidib]
# How it was run: as §1
# Tubastatin A = compound: CN1CCc2c(c3ccccc3n2Cc2ccc(C(=O)NO)cc2)C1 [Tubastatin A]
# How it was run: as §1
# [1] = compound: CNC(=O)C1=CC=CC=C1NC2=NC(=NC=C2Cl)NC3=C(C=C(C=C3)N4CCOCC4)OC
# How it was run: as §1
# defactinib = compound: CNC(=O)c1ccc(Nc2ncc(C(F)(F)F)c(NCc3nccnc3N(C)S(C)(=O)=O)n2)cc1 [defactinib]
# How it was run: as §1
# rucaparib = compound: CNCc1ccc(-c2[nH]c3cc(F)cc4c3c2CCNC4=O)cc1 [rucaparib]
# How it was run: as §1
# [2] = compound: CNc1nc(-c2ccc3c(N)n[nH]c3c2)cc(N2C[C@@H](C(=O)NC3CCCCC3)CC[C@H]2C)n1
# How it was run: as §1
# encorafenib = compound: COC(=O)N[C@@H](C)CNc1nccc(-c2cn(C(C)C)nc2-c2cc(Cl)cc(NS(C)(=O)=O)c2F)n1 [encorafenib]
# How it was run: as §1
# [3] = compound: COC(=O)[C@H](CCSC)NC(=O)C1=C(C=C(C=C1)NC[C@H](CS)N)C2=CC=CC=C2
# How it was run: as §1
# Chain of UniProt Q4G0J3 (Q4G0J3 whole entry, looked up): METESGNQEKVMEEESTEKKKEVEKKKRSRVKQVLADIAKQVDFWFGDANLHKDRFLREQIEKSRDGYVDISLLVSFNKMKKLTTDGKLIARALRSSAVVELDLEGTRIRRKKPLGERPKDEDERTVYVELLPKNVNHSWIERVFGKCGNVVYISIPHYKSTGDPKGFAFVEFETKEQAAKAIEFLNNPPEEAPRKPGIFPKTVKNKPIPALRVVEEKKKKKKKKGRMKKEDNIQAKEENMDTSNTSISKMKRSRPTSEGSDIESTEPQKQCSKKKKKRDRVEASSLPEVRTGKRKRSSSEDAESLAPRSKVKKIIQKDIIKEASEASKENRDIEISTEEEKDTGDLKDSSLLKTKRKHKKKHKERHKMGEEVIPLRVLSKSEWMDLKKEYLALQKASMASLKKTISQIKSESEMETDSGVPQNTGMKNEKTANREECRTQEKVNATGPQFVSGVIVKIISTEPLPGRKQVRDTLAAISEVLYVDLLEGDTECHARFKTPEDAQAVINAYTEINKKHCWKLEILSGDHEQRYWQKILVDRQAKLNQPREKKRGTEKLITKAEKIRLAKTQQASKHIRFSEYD
# Chain of UniProt Q6N075 (Q6N075 whole entry, looked up): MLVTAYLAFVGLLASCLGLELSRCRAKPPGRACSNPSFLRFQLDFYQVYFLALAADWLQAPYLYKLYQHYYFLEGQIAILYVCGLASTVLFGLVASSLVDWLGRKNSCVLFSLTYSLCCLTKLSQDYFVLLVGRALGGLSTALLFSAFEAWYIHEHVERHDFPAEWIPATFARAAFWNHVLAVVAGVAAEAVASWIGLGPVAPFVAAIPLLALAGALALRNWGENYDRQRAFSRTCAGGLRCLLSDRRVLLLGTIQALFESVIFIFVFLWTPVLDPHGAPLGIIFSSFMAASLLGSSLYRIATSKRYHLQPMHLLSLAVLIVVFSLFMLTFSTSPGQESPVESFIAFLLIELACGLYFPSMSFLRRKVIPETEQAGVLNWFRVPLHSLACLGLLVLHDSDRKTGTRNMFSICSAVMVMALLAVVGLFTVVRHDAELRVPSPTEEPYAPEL
# Chain of UniProt Q9NQ29 (Q9NQ29 whole entry, looked up): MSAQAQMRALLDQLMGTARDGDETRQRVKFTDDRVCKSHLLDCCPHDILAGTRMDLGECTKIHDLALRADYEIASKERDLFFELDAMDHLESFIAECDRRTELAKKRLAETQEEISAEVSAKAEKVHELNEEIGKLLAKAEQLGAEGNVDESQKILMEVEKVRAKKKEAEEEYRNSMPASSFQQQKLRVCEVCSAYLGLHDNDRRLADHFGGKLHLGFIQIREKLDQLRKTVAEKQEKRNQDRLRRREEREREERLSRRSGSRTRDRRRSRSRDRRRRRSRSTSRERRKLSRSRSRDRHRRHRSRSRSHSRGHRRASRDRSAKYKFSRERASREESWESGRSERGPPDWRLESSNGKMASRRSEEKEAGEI
# Chain of UniProt Q15648 (Q15648 whole entry, looked up): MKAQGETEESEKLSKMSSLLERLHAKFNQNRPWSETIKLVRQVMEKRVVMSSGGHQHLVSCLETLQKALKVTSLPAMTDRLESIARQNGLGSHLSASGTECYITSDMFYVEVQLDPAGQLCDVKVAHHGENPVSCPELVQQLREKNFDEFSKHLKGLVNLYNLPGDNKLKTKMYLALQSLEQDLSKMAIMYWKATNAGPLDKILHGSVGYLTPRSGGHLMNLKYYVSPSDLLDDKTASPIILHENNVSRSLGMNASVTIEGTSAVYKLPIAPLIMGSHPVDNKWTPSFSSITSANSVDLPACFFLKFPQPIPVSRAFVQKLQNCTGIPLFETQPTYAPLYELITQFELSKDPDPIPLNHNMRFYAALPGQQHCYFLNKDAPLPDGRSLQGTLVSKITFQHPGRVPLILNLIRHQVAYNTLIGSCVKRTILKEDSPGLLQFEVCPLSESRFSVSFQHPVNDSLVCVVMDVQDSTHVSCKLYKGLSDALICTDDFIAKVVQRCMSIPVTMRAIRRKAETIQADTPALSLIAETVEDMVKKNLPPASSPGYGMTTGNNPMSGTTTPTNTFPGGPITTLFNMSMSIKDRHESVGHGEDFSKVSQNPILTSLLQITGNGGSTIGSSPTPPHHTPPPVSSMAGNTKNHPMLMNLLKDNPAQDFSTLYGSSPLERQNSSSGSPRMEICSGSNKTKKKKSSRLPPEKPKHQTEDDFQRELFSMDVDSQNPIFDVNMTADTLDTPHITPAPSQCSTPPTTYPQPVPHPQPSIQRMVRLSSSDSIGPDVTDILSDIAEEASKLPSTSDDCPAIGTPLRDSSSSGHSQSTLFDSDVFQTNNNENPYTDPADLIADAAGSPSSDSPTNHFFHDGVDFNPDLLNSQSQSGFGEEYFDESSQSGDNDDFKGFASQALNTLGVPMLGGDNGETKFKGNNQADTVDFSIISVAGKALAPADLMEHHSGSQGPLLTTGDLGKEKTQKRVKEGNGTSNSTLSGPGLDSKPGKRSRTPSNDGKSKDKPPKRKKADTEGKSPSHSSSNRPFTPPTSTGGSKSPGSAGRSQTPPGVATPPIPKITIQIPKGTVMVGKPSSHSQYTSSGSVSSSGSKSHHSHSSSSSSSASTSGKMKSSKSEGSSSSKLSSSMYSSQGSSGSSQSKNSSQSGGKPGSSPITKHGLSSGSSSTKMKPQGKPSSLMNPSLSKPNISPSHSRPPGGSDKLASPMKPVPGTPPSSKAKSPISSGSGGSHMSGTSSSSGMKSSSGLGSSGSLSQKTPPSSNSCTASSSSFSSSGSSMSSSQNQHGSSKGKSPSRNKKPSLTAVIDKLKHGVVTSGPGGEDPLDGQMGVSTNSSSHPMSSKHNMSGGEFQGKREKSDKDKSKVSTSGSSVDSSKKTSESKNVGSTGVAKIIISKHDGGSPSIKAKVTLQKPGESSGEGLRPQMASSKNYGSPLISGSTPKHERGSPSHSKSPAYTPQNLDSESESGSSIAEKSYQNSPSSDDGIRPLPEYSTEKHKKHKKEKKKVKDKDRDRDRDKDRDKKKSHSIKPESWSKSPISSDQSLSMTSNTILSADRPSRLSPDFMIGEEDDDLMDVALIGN
# Chain of UniProt O94822 (O94822 whole entry, looked up): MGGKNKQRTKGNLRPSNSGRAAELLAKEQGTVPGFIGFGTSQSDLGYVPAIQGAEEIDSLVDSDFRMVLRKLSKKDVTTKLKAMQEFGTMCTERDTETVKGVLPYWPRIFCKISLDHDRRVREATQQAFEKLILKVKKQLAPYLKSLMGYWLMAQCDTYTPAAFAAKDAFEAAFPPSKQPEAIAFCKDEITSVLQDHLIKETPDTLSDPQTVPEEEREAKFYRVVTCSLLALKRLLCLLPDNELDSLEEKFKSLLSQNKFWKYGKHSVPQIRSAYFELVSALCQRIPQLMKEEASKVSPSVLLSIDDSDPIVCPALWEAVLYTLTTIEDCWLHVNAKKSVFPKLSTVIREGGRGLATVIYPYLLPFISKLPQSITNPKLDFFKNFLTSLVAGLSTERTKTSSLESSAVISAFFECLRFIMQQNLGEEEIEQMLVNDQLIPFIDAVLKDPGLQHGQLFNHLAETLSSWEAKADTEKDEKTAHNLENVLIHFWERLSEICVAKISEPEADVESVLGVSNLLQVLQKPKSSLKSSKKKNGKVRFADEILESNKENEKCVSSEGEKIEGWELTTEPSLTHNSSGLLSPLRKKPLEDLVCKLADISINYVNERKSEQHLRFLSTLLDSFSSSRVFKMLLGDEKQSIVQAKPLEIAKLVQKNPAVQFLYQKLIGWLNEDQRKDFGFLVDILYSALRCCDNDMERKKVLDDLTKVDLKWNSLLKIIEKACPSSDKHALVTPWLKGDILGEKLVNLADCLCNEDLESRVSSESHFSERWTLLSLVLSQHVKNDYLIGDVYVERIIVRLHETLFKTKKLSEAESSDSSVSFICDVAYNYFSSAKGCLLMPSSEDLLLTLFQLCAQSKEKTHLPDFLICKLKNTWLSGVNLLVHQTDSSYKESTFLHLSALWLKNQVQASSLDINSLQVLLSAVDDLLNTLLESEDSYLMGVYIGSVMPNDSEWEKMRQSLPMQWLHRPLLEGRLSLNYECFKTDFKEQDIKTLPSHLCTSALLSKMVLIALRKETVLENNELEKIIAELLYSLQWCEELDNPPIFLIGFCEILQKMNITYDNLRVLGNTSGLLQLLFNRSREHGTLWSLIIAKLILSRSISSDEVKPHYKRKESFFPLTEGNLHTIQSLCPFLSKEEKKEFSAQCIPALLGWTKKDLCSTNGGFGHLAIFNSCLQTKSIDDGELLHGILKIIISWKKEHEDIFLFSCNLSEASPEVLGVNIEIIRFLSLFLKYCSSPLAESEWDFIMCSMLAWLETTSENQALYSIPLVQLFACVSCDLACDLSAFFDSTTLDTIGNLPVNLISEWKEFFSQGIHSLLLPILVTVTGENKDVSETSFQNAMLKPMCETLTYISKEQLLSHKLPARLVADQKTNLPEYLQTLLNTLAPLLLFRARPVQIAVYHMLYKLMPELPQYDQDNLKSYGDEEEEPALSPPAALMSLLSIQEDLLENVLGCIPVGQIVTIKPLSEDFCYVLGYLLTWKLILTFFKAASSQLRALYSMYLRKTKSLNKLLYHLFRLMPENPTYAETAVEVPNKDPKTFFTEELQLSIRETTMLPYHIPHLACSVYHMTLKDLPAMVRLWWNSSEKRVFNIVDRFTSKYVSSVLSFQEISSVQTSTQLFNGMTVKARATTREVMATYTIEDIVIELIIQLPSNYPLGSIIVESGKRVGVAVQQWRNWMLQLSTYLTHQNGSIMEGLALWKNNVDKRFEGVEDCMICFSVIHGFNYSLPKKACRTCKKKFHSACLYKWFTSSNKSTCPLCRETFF
# Chain of UniProt Q8NE86 (Q8NE86 whole entry, looked up): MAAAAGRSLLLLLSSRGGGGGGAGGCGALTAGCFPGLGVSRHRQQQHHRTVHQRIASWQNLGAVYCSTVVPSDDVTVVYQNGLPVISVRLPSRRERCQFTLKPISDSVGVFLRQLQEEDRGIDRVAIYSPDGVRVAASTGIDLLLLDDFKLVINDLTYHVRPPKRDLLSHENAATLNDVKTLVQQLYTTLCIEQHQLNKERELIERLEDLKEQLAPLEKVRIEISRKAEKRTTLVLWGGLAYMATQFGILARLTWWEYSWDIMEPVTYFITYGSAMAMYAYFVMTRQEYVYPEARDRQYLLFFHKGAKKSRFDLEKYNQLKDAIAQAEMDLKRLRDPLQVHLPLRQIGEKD
Target,log2 fold change (saracatinib),log2 fold change (sotrastaurin),log2 fold change (alvocidib),log2 fold change (Tubastatin A),log2 fold change [1],log2 fold change (defactinib),log2 fold change (rucaparib),log2 fold change [2],log2 fold change (encorafenib),log2 fold change [3]
MAP3K4 isoform 2 (UniProt Q9Y6R4),0.077,0.034,-0.093,-0.038,0.153,-0.008,0.006,-0.002,-0.023,0.029
MED1 (UniProt Q15648),0.001,-0.092,-0.11,-0.025,0.042,-0.005,0.067,-0.045,0.009,0.033
MFSD5 isoform 2 (UniProt Q6N075),0.058,0.122,0.029,-0.093,0.069,0.039,0.058,-0.065,-0.022,0.012
IPO7 (UniProt O95373),-0.004,-0.089,-0.146,0.023,0.01,-0.163,-0.083,-0.012,0.052,-0.015
LTN1 isoform 3 (UniProt O94822),-0.016,-0.114,-0.042,0.196,0.01,-0.114,0.158,-0.012,0.047,-0.057
LGALS8 isoform 2 (UniProt O00214),-0.359,-0.323,0.053,0.07,-0.244,0.104,0.306,0.141,0.218,-0.051
MIEF1 (UniProt Q9NQG6),-0.016,-0.042,-0.031,-0.024,-0.002,0.014,-0.009,-0.088,0.023,-0.018
LARP7 isoform 3 (UniProt Q4G0J3),0.015,-0.076,-0.234 (active),-0.002,-0.04,-0.328 (active),-0.164,0.003,0.034,-0.019
MCU (UniProt Q8NE86),0.039,-0.028,-0.08,0.036,0.013,-0.043,-0.032,-0.014,-0.017,-0.032
LIMD1 (UniProt Q9UGP4),0.074,-0.011,-0.03,-0.034,-0.029,-0.03,-0.008,-0.01,0.004,0.004
MEAK7 (UniProt Q6P9B6),0.043,-0.004,-0.056,0.028,-0.088,-0.041,0.008,0.026,0.02,0.088
LUC7L (UniProt Q9NQ29),-0.005,0.056,0.062,0.006,-0.119,0.022,0.076,-0.049,0.039,0.022
MIEN1 (UniProt Q9BRT3),0.049,-0.067,-0.141,0.069,-0.002,-0.067,-0.032,-0.019,-0.051,0.129
INTS7 (UniProt Q9NVH2),0.035,-0.503 (active),-0.095,0,0.529 (active),-0.096,0.019,-0.003,0.036,-0.019
